Measured values from PubChem BioAssay (NCATS).
Values joined by “and” are separate entries in the source; they are usually repeats but may differ in a detail not shown here. Equal entries are not always repeated. Results filed as inconclusive are left out. A number with no mark means an inactive call. Active and inactive are the calls of the source. Calls come from the whole dose curve; as a rule, active = well fitted cell-killing curve with a large enough effect; inconclusive = small, poorly fitted or top-dose-only effect, or effect the other way; inactive = no such curve, though single readings can be large or run the other way.

experiment: Viability qHTS for spleen associated tyrosine kinase inhibitor (SYKi) drug resistant MV4-11 cells (AID 1963824); conditions: SYKi-resistant MV4-11 viability, CellTiter-Glo, 72 h; series mostly up to 45 µM; note: nearly all actives have a fitted effect of over 35% in size
Source text: Department of Medicine, Hematology/Oncology
University Hospital Frankfurt, Germany.
Trials have shown promising clinical activity of the selective SYK inhibitor entospletinib in patients with high expressing HOXA9/MEIS1 acute leukemias. As the development of resistance mechanisms is a common problem in the use of targeted drugs, we performed a chemical library screen to identify drug sensitivities in SYK inhibitor resistant AML cells. […] Glucocorticoids are potent immunosuppressants which work in part by inhibiting the transcription of cytokine genes.
Described herein is a viability screen to look for activity in the SYK inhibitor drug resistant cell line against four NCATS compound libraries (MIPE 5.0, NPC, NPACT, and Kinase) totaling 11372 compounds. Active hits were reacquired for confirmation and further secondary assay testing.
SEQUENCE No. (e.g., 1, 2, 3, etc.); […] (e.g., Cells, Incubation, Reagent, etc.); VALUE; DESCRIPTION.
1; Media; 2uL; white, solid-bottom Corning assay plate.
2; Compounds; 23nL; Echo acoustic dispenser.
3; Cell; 5uL; 500 cells per well.
4: Incubation; 72hr; 37 C, 5% CO2, 95% humidity.
5; Reagent; 3uL; CellTiter-Glo reagent (Promega).
6; Incubation; 10min; room temperature.
7; Detection; Luminescence; ViewLux plate reader (PerkinElmer).
NOTES (numbers refer to Sequence numbers above
1. Quantitative high-throughput screening (qHTS) of small molecule compounds was conducted on drug resistant SYKi MV4-11 cell line.
2. Twenty-three nanoliter of small molecule compounds were added to each assay plates using the Echo acoustic dispenser (Beckman Coulter).
3. Cells were seeded into the assay plates at a final density of 500 cells in 5uL of media per well using the Multidrop Combi dispenser.
4. Plates were covered with stainless steel gasketed lids and incubated for 72 hours at standard cell culture conditions.
5. Viability was assessed by adding 3uL of CellTiter-Glo detection reagent (Promega).
6. Plates were covered with gasket lids and incubated for 10 minutes at room temperature.
7. Luminescence was measured on a ViewLux plate reader (PerkinElmer).
Potency is the fitted concentration of half-maximal effect.

Structure (SMILES)	Potency	viability, % of control
Nc1nc(O)c(C2=C3C(=Nc4ccccc43)C(=O)NCC2)[nH]1	1.16 µM (active)	
CCN(CC)CCCC(C)Nc1ccnc2cc(Cl)ccc12 (stereo not given)	10.3 µM (active)	
CN1CCC[C@@H]1c1cccnc1	inactive	
CCCCCCCCCCCCCC[N+](C)(C)C	1.33 µM (active)	
CC1(C)O[C@@H]2C[C@H]3[C@@H]4CCC5=CC(=O)C=C[C@]5(C)[C@@H]4[C@@H](O)C[C@]3(C)[C@]2(C(=O)CO)O1	inactive	
CN1CCN(c2cc3c(nn2)Oc2ccccc2N3C)CC1	inactive	
CC(C)C1CCC(CO)=CC1/C=C(\CO)C(=O)OCC1(O)CCC(C(C)C)C2C=C(C(=O)O)COC(=O)C21 (stereo not given)	inactive	
CCOc1cc(CC(=O)NC(CC(C)C)c2ccccc2N2CCCCC2)ccc1C(=O)O (stereo not given)	inactive	
CN(C)c1ccc(O)c2c1C[C@H]1C[C@H]3[C@H](N(C)C)C(=O)C(C(N)=O)=C(O)[C@@]3(O)C(=O)C1=C2O	20.9 µM (active)	
COc1ccc(/C=C/C(=O)O[C@@H]2[C@@H](O)[C@H](C)O[C@@H](OC3C4C=COC(O[C@@H]5O[C@H](CO)[C@@H](O)[C@H](O)[C@H]5O)C4C4(CO)OC34)[C@@H]2O)cc1OC (stereo not given in full)	inactive	
CN(C)C(=O)NC1(c2ccccc2)CCN(CCC[C@]2(c3ccc(Cl)c(Cl)c3)CCCN(C(=O)c3ccccc3)C2)CC1	4.11 µM (active)	
COc1c2c(c(C)c3c1C(=O)OC3)OC1(C)CC(O)C34OC(OC)(OC3(C)C)C(O)CC4(C)C1C2 (stereo not given)	inactive	
C=C(CO)C(=O)O[C@H]1C[C@@]23O[C@@H]2CC/C(=C/[C@H]2OC(=O)C(=C)[C@H]12)CO[C@H]3O	11.4 µM (active)	
S=c1nc[nH]c2nc[nH]c12	2.37 µM (active) and 833 nM (active)	
O=C(c1ccc(OCCN2CCCCC2)cc1)c1c(-c2ccc(O)cc2)sc2cc(O)ccc12	13.3 µM (active) and 16.6 µM (active) and 10.3 µM (active)	
Cn1cc[nH]c1=S	inactive	
Cn1nccc1Nc1nccc(-c2cc3c(s2)C(C)(C)N(CCN2CCOCC2)C3=O)n1	3.72 µM (active)	
OC[C@H]1O[C@@H](Oc2ccccc2)[C@H](O)[C@@H](O)[C@@H]1O	inactive	
CC1(C)CC[C@]2(C(=O)O[C@@H]3O[C@H](CO[C@@H]4O[C@H](CO)[C@@H](O)[C@H](O)[C@H]4O)[C@@H](O)[C@H](O[C@@H]4O[C@H](CO)[C@@H](O)[C@H](O)[C@H]4O)[C@H]3O)CC[C@]3(C)C(=CCC4[C@@]5(C)CC[C@H](O[C@@H]6OC[C@@H](O)[C@H](O)[C@H]6O)[C@@](C)(C(=O)O)C5CC[C@]43C)[C@@H]2C1 (stereo not given in full)		108% [at 9.25 µM]
C=C1C(=O)O[C@@H]2C3C(=C(C)[C@@H](O)[C@@H](OC(=O)/C(=C/C)COC(C)=O)[C@@H]12)C(=O)[C@H]1O[C@@]31C (stereo not given in full)	3.55 µM (active)	

Structure (SMILES)	Potency	viability, % of control
c1ccc(C(OC2CCN(CCCc3nn[nH]n3)CC2)c2ccccc2)cc1	inactive	
COc1cc2c(cc1O)C1(OC)Cc3ccc4c(c3C1N(C)CC2)OCO4 (stereo not given)	5.08 µM (active)	
COc1cccc2c1C(=O)c1c(O)c3c(c(O)c1C2=O)C[C@@](O)(C(C)=O)C[C@@H]3O[C@H]1C[C@H](N)[C@H](O)[C@H](C)O1	42.2 nM (active) and 18.6 nM (active)	
C[C@@H]1O[C@@H](O[C@@H]2CO[C@@H](O[C@H]3CC[C@@]4(C)C(CC[C@]5(C)C4CC=C4[C@@H]6CC(C)(C)CC[C@]6(C(=O)O[C@@H]6O[C@H](CO)[C@@H](O)[C@H](O)[C@H]6O)CC[C@]45C)[C@]3(C)CO)[C@H](O)[C@H]2O[C@@H]2O[C@H](CO)[C@@H](O)[C@H](O)[C@H]2O)[C@H](O)[C@H](O)[C@H]1O (stereo not given in full)		62.6% [at 9.25 µM]
CCCCCCCC/C=C\CCCCCCCC(=O)NCc1ccc(O)c(OC)c1	0.668 µM (active)	
C[C@H]1[C@H](O)O[C@@H]2O[C@@]3(C)CC[C@H]4[C@H](C)CC[C@@H]1[C@@]24OO3	0.731 µM (active)	
COc1cc(O)c2c(c1)C1=CC(O)C(O)CC1(C)OC2=O (stereo not given)	inactive	
C[C@H]1[C@@H](OC(=O)CCC(=O)O)O[C@@H]2O[C@@]3(C)CC[C@@H]4[C@H](C)CC[C@@H]1[C@@]24OO3	1.16 µM (active)	
CCCOc1ccc(C(=O)OCCN(CC)CC)cc1N	inactive	
CC(C)NCC(O)COc1cccc2[nH]ccc12 (stereo not given)	inactive	
CCC(C)C(=O)O[C@H]1[C@H](O)[C@@]2(COC(C)=O)C(CC1(C)C)C1=CCC3[C@@]4(C)CC[C@H](O[C@@H]5O[C@H](C(=O)O)[C@@H](O)[C@H](O)[C@H]5O)[C@@](C)(CO)C4CC[C@@]3(C)[C@]1(C)C[C@@H]2O (stereo not given in full)	3.48 µM (active)	
CCNCCc1ccc(CN(CC)c2cc(OC)ccc2[C@@H]2CCc3cc(O)ccc3C2)cc1	2.95 µM (active)	
COc1ccc(C[C@H](N)C(=O)N[C@@H]2[C@H](O)[C@H](n3cnc4c(N(C)C)ncnc43)O[C@@H]2CO)cc1	0.184 µM (active)	
Cc1ccc(Nc2nnc(Cc3ccncc3)c3ccccc23)cc1Br	10.5 µM (active)	
CC1CC(=O)[C@]2(O)C(C(=O)OCCc3ccc(O)cc3)=CO[C@@H](O[C@@H]3O[C@H](CO)[C@@H](O)[C@H](O)[C@H]3O)[C@H]12 (stereo not given in full)	inactive	
Cc1cccc(CN2CCN(C(c3ccccc3)c3ccc(Cl)cc3)CC2)c1 (stereo not given)	11.9 µM (active) and 26.3 µM (active)	
CCCNC(C)C(=O)Nc1c(C)csc1C(=O)OC (stereo not given)	inactive	
O=C(Nc1cccc(Br)c1)c1cccc(S(=O)(=O)N2CCCCCC2)c1	5.25 µM (active)	
C=C1C[C@]23C[C@H]1CC[C@H]2[C@]1(C)CCC[C@@]2(CO)C(=O)O[C@H]([C@H]21)[C@@H]3O	inactive	
COc1cc2nccc(Oc3ccc(NC(=O)NC4CC4)c(Cl)c3)c2cc1C(N)=O	1.03 µM (active)	
